Consider 29 compounds from PubChem BioAssay (Tox21).

Structures are written as SMILES. Records with an inconclusive call do not appear. The source made the active and inactive calls. Unless noted, the call rests on the fitted dose curve; in most records, active means well fitted curve in the direction sought with a large enough effect in the repeat runs; inconclusive means weak or mixed curves; inactive means no such curve, though single readings can be large; an effect the other way counts as inactive or inconclusive.

Assay [1] in a line: A CellTox Green Cytotoxicity Assay to monitor cytotoxicity in HepG2 cells - 8 hour (AID 1224890). Further: nearly all actives have a fitted effect of over 45% in size. Put shortly:
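Nonlytic assay: viable cells exclude the dye, so fluorescence scales with cell death. HepG2 at 600 cells/well, compounds added after 5 h, signal read across 40 h.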

The nature of assay [2]: qHTS assay to identify small molecule antagonists of the estrogen receptor alpha (ER-alpha) signaling pathway using the BG1 cell line in the presence of 0.1 nM 17-beta-estradiol - cell viability counter screen (AID 1259241). Further: nearly all actives have a fitted effect of over 40% in size. The essentials:
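Cytotoxicity counter-screen: live-cell protease activity measured by fluorescence (30 min reagent step) in the same wells. Cells were VM7Luc4E2 with endogenous ER-alpha and ERE-driven luciferase, treated 22 hr at 37C alongside 0.1 nM 17beta-estradiol final.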

The nature of assay [3]: qHTS assay to identify small molecule HDAC inhibitors (AID 1259364).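 Further: wild-type HCT-116 cells with endogenous class I/II HDAC activity; top concentration of the series differs between compounds; nearly all actives have a fitted effect of over 45% in size.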 The essentials:
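Relative class I and II HDAC activity is taken from the luminogenic signal in HCT-116 cells, with compound exposure 2 hr and reagent development 30 min at room temperature.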

Assay [4] in a line: qHTS assay to identify small molecule HDAC inhibitors - cell viability counter screen (AID 1259365). Further: series mostly up to about 92 µM; nearly all actives have a fitted effect of over 50% in size. The essentials:
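CellTiter-Glo luminescence (30 min, room temperature) reported viability after a 2 h compound exposure at 37 C. Cells: wild-type HCT-116, 1,500 per well, seeded the night before.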

Assay [5] in a line: qHTS assay to identify small molecule agonists of the sonic hedgehog signaling (Shh) pathway - cell viability counter screen (AID 1259366). Further: nearly all actives have a fitted effect of over 50% in size. Further: potency means the concentration at half of the fitted maximal effect. The essentials:
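Cytotoxicity counter screen: CellTiter-Fluor reagent added after 23 h compound exposure, then 1 h at 37C and fluorescence read. Cells were 3T3 Gli1-Luc, seeded 2,000 per well and dosed 4 h post-plating.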

Assay [6] can be described thus: qHTS assay to identify small molecule antagonists of the sonic hedgehog signaling (Shh) pathway - cell viability counter screen (AID 1259367). Further: nearly all actives have a fitted effect of over 55% in size. Further: potency means the concentration at half of the fitted maximal effect. The essentials:
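Seed 3T3 Gli1-Luc cells at 2,000 per well; incubate 4 hr; add compound in DMSO, then conditioned medium; incubate at 37C with 5% CO2; add CellTiter-Fluor after 23 hr; read fluorescence 1 hr later.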

Assay [7] addresses Estrogen receptor (Homo sapiens) (UniProt P03372). The experiment in a line: qHTS assay to identify small molecule antagonists of the estrogen receptor alpha (ER-alpha) signaling pathway using the BG1 cell line in the presence of 0.1 nM 17-beta-estradiol (AID 1259244). Further: nearly all actives have a fitted effect of over 50% in size. Further: potency means the concentration at half of the fitted maximal effect. The essentials: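 VM7Luc4E2; 4xERE-luciferase; 0.1 nM E2 final; 22 h co-incubation, 37C; ONE-Glo luminescence after 30 min at room temperature.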

The target in assay [8] is Androgen receptor (Homo sapiens) (UniProt P10275). In words: qHTS assay to identify small molecule antagonists of the androgen receptor (AR) signaling pathway using the MDA cell line in the presence of 0.5 nM R1881 (AID 1259243). Further: nearly all actives have a fitted effect of over 50% in size. Further: potency means the concentration at half of the fitted maximal effect. Put shortly:
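We exposed MDA-kb2 cells to compounds under 0.5 nM R1881 stimulation for 16 hr at 37C and quantified MMTV-driven luciferase by luminescence.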

Assay [9] can be described thus: qHTS assay to identify small molecule phospholipidosis (PLD) inducers (AID 1259344; active means well fitted curve in the direction sought with a large enough effect; an effect the other way counts as inactive or inconclusive). The essentials: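 Quantitative HTS in HepG2: compound plus LipidTOX Red dye for 24 h, paraformaldehyde fixation with Hoechst 33342, widefield high-content imaging; amiodarone as positive and DMSO as negative control.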
Assay [10] can be described thus: qHTS assay to identify small molecule antagonists of the androgen receptor (AR) signaling pathway using the MDA cell line in the presence of 0.5 nM R1881 - cell viability counter screen (AID 1259242). Further: nearly all actives have a fitted effect of over 45% in size. Put shortly: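 R1881 at 0.5 nM final stimulated MDA-kb2 cells during 16 hr compound treatment at 37C. Cytotoxicity read: CellTiter-Fluor fluorescence after 30 min.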

Chain of Estrogen receptor (Homo sapiens) (P03372 whole entry, looked up): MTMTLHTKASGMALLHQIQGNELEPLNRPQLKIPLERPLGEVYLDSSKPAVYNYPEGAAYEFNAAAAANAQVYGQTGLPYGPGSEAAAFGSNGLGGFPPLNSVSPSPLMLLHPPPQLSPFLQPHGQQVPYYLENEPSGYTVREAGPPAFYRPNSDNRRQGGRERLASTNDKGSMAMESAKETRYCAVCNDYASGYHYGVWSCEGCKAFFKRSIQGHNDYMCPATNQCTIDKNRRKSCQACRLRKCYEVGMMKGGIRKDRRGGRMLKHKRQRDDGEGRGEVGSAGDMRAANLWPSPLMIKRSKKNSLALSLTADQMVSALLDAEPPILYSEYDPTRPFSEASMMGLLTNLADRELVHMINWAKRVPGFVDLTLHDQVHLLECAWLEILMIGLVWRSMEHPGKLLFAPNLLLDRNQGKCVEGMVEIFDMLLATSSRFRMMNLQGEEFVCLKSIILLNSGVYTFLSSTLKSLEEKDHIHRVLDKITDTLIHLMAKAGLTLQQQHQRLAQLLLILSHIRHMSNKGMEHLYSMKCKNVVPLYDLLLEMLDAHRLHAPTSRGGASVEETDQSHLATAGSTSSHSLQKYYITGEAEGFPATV
Chain of Androgen receptor (Homo sapiens) (P10275 whole entry, looked up): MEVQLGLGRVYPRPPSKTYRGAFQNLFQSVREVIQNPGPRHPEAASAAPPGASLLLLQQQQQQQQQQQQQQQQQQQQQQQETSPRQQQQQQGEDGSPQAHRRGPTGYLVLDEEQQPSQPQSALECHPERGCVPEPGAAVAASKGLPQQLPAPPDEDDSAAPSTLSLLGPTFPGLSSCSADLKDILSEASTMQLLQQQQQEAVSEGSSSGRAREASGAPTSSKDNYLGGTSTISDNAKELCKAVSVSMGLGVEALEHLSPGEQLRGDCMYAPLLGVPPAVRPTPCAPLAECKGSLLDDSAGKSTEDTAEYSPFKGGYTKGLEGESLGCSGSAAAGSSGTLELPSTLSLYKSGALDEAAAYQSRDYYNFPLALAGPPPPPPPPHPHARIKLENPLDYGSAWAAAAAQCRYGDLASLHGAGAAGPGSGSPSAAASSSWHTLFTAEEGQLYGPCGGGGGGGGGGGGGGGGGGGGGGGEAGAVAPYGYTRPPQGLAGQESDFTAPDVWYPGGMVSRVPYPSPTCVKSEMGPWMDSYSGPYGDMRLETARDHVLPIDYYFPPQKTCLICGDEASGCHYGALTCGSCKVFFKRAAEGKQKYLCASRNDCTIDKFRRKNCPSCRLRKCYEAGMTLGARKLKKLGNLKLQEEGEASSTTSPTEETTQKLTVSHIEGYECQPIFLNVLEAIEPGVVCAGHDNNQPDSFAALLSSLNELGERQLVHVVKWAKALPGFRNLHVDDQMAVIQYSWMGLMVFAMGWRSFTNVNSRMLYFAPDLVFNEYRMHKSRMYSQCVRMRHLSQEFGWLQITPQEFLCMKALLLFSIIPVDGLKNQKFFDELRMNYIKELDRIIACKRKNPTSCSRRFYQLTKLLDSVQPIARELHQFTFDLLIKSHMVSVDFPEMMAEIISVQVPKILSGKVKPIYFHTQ

For the compound `BrCC(Br)C1CCC(Br)C(Br)C1` (configuration not stated), the Potency result in assay [1], in assay [2], in assay [3], in [4], in [5] and in assay [6] was “inactive” throughout.

In the case of `NC(=O)C(Cl)(Cl)Cl`, the Potency result in assay [1], in assay [2], in assay [7], in assay [3], in assay [4] and in [5] was “inactive” in each case.

For the compound `COc1cc(Cl)c(OC)cc1Cl`, the Potency result in assay [1], in [2], in assay [7], in assay [3], in [4] and in [5] was “inactive” throughout. Also, the Potency entry in assay [6] was “inactive”.

In the case of `Brc1ccccc1`, the Potency entry in assay [1], in assay [2], in assay [8], in [3], in assay [4] and in assay [5] was “inactive” throughout. Besides, in assay [6], the Potency entry is “inactive”.

On to `Oc1ccc(Cl)c(Cl)c1Cl`, for which the Potency result in assay [1], in assay [2], in assay [3], in assay [4] and in assay [5] was “inactive” in each case.

As for `COC(=O)c1cncn1C(C)c1ccccc1` (configuration not stated), the Potency entry in assay [1], in assay [2], in [3], in assay [4], in [5] and in assay [6] was “inactive” throughout. For the same compound, in assay [9], the result was inactive.

For the compound `OC(c1ccc(Cl)cc1)(c1ccc(Cl)cc1)c1cccnc1`, the Potency entry in [1], in assay [2], in assay [7], in [3], in [4] and in assay [6] was “inactive” throughout. The Potency in assay [8] is 27.3 µM (active).

With `Cc1ccc(-c2c(Cl)nc(C#N)n2S(=O)(=O)N(C)C)cc1`, the Potency result in assay [1], in assay [2] and in assay [4] was “inactive” throughout. Moreover, the Potency in assay [8] is 38.5 µM (active); in assay [7] it was 43.2 µM (active).

Turning to `C=CCCl`, the Potency result in assay [1], in assay [2], in assay [7], in [3], in [4] and in [5] was “inactive” each time. The Potency entry in assay [6] is “inactive”.

Consider `N#CCc1ccccc1`, for which the Potency result in assay [1], in assay [2], in assay [7], in assay [3], in [4] and in assay [5] was “inactive” each time.

`Cc1ccccc1C(=O)Nc1cccc(OC(C)C)c1`: the Potency result in assay [1], in assay [2], in assay [8], in [7], in assay [4] and in assay [5] was “inactive” in each case. For the same compound, the Potency result in assay [6] is “inactive”.

As for `OCCCBr`, the Potency entry in assay [1], in assay [2], in assay [3], in assay [4], in assay [5] and in assay [6] was “inactive” each time. For the same compound, in assay [9], the compound was called inactive.

In the case of `C=C(C#N)CCC#N`, the Potency entry in assay [1], in [2], in [7], in assay [3], in [4] and in assay [6] was “inactive” each time.

With `C(=NC1CCCCC1)=NC1CCCCC1`, the Potency result in assay [1], in assay [2], in assay [3], in [4], in assay [5] and in assay [6] was “inactive” each time.

For `C=CC(=O)OCCCCO`, the Potency entry in assay [1], in assay [2], in assay [7], in [3] and in [4] was “inactive” throughout. Besides, in [5], the Potency is 61.1 µM (active).

Turning to `CC(C)N(CCC(C(N)=O)(c1ccccc1)c1ccccn1)C(C)C` (configuration not stated), the Potency result in assay [1], in [2], in assay [3], in assay [4] and in assay [6] was “inactive” each time. Moreover, the outcome in assay [9] was inactive.

With `COC(N)=O`, the Potency result in assay [1], in assay [2], in assay [7], in assay [3], in assay [4] and in assay [5] was “inactive” each time.

In the case of `COc1nn(CSP(=S)(OC)OC)c(=O)s1`, the Potency entry in assay [1], in [2], in assay [3], in [4], in assay [5] and in assay [6] was “inactive” each time. The call in assay [9] was inactive.

As for `CCCCCCCCOC(=O)c1ccc(C(=O)OCCCCCCCC)c(C(=O)OCCCCCCCC)c1`, the Potency entry in assay [1], in assay [2], in assay [3], in assay [4], in assay [5] and in assay [6] was “inactive” each time.

For `O=C(O)C(F)(F)C(F)(F)C(F)(F)C(F)(F)C(F)(F)C(F)(F)C(F)(F)C(F)(F)C(F)(F)F`, the Potency result in [1], in assay [2], in assay [7], in [3], in assay [4] and in assay [6] was “inactive” throughout.

For the compound `CCC(Cl)CCl` (configuration not stated), the Potency result in assay [1], in assay [2], in [3], in assay [4] and in [5] was “inactive” each time.

On to `CCOC(=O)[C@]1(c2ccccc2)Oc2ccccc2[C@@H]1N`, for which the Potency entry in assay [1], in assay [2], in assay [3], in assay [4], in [5] and in assay [6] was “inactive” throughout.

Regarding `COP(=S)(OC)Oc1ccc([N+](=O)[O-])cc1Cl`, the Potency result in assay [1] and in assay [4] was “inactive” in each case. Also, the Potency in assay [8] was 6.86 µM (active).

With `ClCCCCBr`, the Potency result in [1], in [2], in assay [3], in assay [4] and in [6] was “inactive” in each case.

As for `CC1CC(CC2CCC(N)C(C)C2)CCC1N` (configuration not stated), the Potency entry in [1], in assay [8] and in [4] was “inactive” each time.

In the case of `O=S1OC[C@@H]2[C@H](CO1)[C@]1(Cl)C(Cl)=C(Cl)[C@@]2(Cl)C1(Cl)Cl` (some centres not stated), the Potency result in assay [2], in [10], in assay [4] and in assay [6] was “inactive” each time. Besides, the Potency in assay [8] is 48.6 µM (active).

Take `NS(=O)(=O)C(F)(F)C(F)(F)C(F)(F)C(F)(F)C(F)(F)C(F)(F)C(F)(F)C(F)(F)F`: the Potency entry in assay [1], in [10], in [8], in assay [7], in assay [3] and in assay [4] was “inactive” each time. Besides, the Potency result in [5] and in assay [6] was “inactive” throughout.

Regarding `CCc1ccc(C(=O)NN(C(=O)c2cc(C)cc(C)c2)C(C)(C)C)cc1`, the Potency result in [1], in assay [10] and in assay [4] was “inactive” each time. Further, the Potency in [5] was 2.17 µM (active); in [6], 2.43 µM (active).

For `NC(=O)CI`, the Potency entry in [2], in assay [10], in [7], in assay [4], in [5] and in assay [6] was “inactive” throughout.
